The target in assay [1] is Aryl hydrocarbon receptor (Homo sapiens) (UniProt P35869). Kind of assay: qHTS assay to identify small molecule that activate the aryl hydrocarbon receptor (AhR) signaling pathway (AID 743085). Further: nearly all actives have a fitted effect of over 15% in size. Further: potency means the concentration at half of the fitted maximal effect.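 On activation: HG2L7.5c1 human HepG2 liver cells with stably integrated DRE-driven firefly reporter; series mostly up to about 70 µM.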 The essentials: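 24 h compound exposure, 37C, HepG2-derived HG2L7.5c1 cells with DRE-responsive luciferase. Readouts: fluorescence viability, then luminescence at room temperature after 30 min.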
Chain of Aryl hydrocarbon receptor (Homo sapiens) (P35869 whole entry, looked up): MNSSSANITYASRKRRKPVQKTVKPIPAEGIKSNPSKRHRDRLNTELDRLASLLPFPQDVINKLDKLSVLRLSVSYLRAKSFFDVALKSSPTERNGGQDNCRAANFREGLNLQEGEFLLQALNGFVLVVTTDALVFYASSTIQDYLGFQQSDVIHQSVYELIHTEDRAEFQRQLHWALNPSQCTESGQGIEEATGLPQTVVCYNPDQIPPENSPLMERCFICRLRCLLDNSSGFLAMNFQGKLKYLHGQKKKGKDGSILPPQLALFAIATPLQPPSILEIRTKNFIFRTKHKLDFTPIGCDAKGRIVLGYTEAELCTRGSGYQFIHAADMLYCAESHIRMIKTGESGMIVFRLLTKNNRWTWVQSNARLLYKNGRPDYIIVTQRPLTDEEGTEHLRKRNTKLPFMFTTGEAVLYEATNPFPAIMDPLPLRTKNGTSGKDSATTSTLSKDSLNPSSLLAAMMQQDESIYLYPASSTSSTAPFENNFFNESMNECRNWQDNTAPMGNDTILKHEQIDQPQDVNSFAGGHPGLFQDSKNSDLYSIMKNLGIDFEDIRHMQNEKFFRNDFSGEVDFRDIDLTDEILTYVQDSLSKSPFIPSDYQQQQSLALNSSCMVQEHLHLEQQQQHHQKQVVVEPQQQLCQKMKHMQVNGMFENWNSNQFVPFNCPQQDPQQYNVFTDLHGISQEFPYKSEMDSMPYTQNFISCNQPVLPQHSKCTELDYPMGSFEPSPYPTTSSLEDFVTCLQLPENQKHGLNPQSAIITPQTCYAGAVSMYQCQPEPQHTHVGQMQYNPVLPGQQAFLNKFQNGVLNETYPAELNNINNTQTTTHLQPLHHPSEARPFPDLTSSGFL
On the technique in general: qHTS replaces the single test concentration by a dilution series.

The nature of assay [2]: qHTS assay to identify small molecule that activate the aryl hydrocarbon receptor (AhR) signaling pathway - cell viability counter screen (AID 743086). Further: nearly all actives have a fitted effect of over 45% in size. Further: potency means the concentration at half of the fitted maximal effect. The essentials:
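Cytotoxicity counter screen: CellTiter-Fluor signal (30 min, 37 C) in 4000 HepG2 cells/well carrying the DRE-luciferase reporter, following 24 h compound exposure at 37 C.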

Assay [3] deals with Peroxisome proliferator-activated receptor gamma (Homo sapiens) (UniProt P37231). The assay can be described thus: qHTS assay to identify small molecule agonists of the peroxisome proliferator-activated receptor gamma (PPARg) signaling pathway (AID 743094; active means well fitted activation curve with a large enough effect in the signal ratio in the repeat runs, not every such curve was filed as active; the % refers to the signal ratio; further: potency means the concentration at half of the fitted maximal effect). The essentials: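 GeneBLAzer PPARg UAS-bla HEK293H cells carrying a stably integrated beta-lactamase reporter were pre-incubated 5 h at 37C, then exposed to compounds in DMSO for 17 h at 37C; LiveBLAzer B/G FRET substrate was added for 1 h at room temperature and fluorescence read.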
Chain of Peroxisome proliferator-activated receptor gamma (Homo sapiens) (P37231 whole entry, looked up): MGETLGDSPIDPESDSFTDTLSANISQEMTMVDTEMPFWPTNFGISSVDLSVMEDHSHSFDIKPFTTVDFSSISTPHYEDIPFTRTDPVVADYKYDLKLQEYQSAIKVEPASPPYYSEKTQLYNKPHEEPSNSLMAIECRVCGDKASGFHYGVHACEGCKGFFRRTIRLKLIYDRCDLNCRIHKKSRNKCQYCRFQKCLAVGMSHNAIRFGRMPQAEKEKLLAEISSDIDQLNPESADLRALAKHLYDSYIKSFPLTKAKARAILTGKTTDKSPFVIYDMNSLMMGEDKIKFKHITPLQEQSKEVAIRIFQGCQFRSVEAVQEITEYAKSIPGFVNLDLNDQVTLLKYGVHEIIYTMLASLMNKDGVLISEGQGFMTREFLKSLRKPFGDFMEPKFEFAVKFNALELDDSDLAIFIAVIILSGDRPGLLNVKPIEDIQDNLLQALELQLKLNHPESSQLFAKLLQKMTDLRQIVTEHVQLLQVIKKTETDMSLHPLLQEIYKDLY

Assay [4] can be described thus: qHTS assay to identify small molecule antagonists of the peroxisome proliferator-activated receptor gamma (PPARg) signaling pathway - cell viability counter screen (AID 743194). Further: nearly all actives have a fitted effect of over 55% in size. Put shortly:
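Viability was measured as CellTiter-Glo luminescence in GeneBLAzer PPARg UAS-bla HEK293H cells. These cells had been exposed 17 h at 37 C to compounds together with rosiglitazone at 50 nM final, with the beta-lactamase readout taken in the same wells.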

The nature of assay [5]: qHTS assay for small molecule activators of the heat shock response signaling pathway - cell viability counter screen (AID 743209). Further: nearly all actives have a fitted effect of over 50% in size. Put shortly:
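CellSensor HSE-bla HeLa cells, plated overnight at 37 C/5% CO2, were exposed to compounds in DMSO for 5 h at 37 C. Viability was then read in the same wells by CellTiter-Glo luminescence after 30 min at room temperature.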

A short description of assay [6]: qHTS assay for small molecule activators of the heat shock response signaling pathway (AID 743210; active means well fitted activation curve with a large enough effect in the signal ratio in the repeat runs, with a control signal flat, not every such curve was filed as active; the % refers to the signal ratio;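 further: HeLa cells with beta-lactamase reporter driven by heat shock elements; series mostly up to about 63 µM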). The essentials: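 HeLa HSE-bla cells, overnight plating; cpd in DMSO 5 h, 37 C; LiveBLAzer B/G FRET substrate 2.5 h RT; fluorescence intensity read.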
Assay [7] in a line: qHTS assay to identify small molecule agonists of the peroxisome proliferator-activated receptor delta (PPARd) signaling pathway - cell viability counter screen (AID 743211). Further: nearly all actives have a fitted effect of over 55% in size. Put shortly: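 Luminescent ATP viability assay (CellTiter-Glo, 30 min RT) in UAS-bla HEK293H cells carrying the PPAR delta reporter construct, 3000 cells/well, after a 17 h compound treatment at 37 C.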

The target in assay [8] is Peroxisome proliferator-activated receptor delta (Homo sapiens) (UniProt Q03181). Kind of assay: qHTS assay to identify small molecule agonists of the peroxisome proliferator-activated receptor delta (PPARd) signaling pathway (AID 743212; calls by dose curve; further: potency means the concentration at half of the fitted maximal effect). The essentials: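 HEK293H PPARd-bla cells; 5 h preincubation 37 C/5% CO2; compound (DMSO) 37 C; LiveBLAzer B/G FRET substrate 2 h RT; fluorescence intensity.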
Chain of Peroxisome proliferator-activated receptor delta (Homo sapiens) (Q03181 whole entry, looked up): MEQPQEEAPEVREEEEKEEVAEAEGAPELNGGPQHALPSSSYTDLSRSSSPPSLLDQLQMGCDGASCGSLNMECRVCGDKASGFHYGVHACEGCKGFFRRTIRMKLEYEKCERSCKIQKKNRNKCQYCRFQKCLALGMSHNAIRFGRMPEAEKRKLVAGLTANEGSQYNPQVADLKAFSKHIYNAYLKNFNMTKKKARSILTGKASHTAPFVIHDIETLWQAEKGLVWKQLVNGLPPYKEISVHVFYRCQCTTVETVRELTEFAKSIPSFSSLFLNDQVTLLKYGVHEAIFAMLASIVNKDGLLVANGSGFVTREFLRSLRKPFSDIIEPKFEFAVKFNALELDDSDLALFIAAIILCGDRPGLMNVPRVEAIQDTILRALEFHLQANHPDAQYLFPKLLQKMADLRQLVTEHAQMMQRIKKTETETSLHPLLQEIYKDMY

The nature of assay [9]: qHTS assay to identify small molecule antagonists of the peroxisome proliferator-activated receptor delta (PPARd) signaling pathway - cell viability counter screen (AID 743213). Further: nearly all actives have a fitted effect of over 50% in size. Put shortly:
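Same-well viability: cells pre-incubated 5 h, dosed with compound plus 300 nM L165041, kept 17 h at 37 C, FRET substrate 2 h RT, then CellTiter-Glo 30 min RT and luminescence.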

Assay [10] addresses Bile acid receptor (Homo sapiens) (UniProt Q96RI1). Kind of assay: qHTS assay to identify small molecule antagonists of the farnesoid-X-receptor (FXR) signaling pathway (AID 743217; active means well fitted inhibition curve with a large enough effect in the signal ratio in the repeat runs, not every such curve was filed as active; the % refers to the signal ratio). The essentials: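 FXR-UAS-bla HEK 293T cells pre-incubated 5 h at 37 °C, then exposed to compounds with chenodeoxycholic acid (50 uM final) for 16 h at 37 °C. Beta-lactamase reporter read by LiveBLAzer B/G FRET substrate fluorescence after 2 h at room temperature.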

Assay [11] is described as follows: qHTS assay to identify small molecule agonists of the farnesoid-X-receptor (FXR) signaling pathway - cell viability counter screen (AID 743218). Further: nearly all actives have a fitted effect of over 45% in size. Put shortly:
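FXR-UAS-bla HEK 293T cells, plated 5 h at 37 C, were exposed to compounds for 16 h at 37 C. CellTiter-Glo was then added to the same wells as the bla readout; luminescence read after 30 min at room temperature.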

Assay [12] has as its target Bile acid receptor (Homo sapiens) (UniProt Q96RI1). Kind of assay: qHTS assay to identify small molecule agonists of the farnesoid-X-receptor (FXR) signaling pathway (AID 743220; active means well fitted activation curve with a large enough effect in the signal ratio in the repeat runs, not every such curve was filed as active; the % refers to the signal ratio). Put shortly: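 Beta-lactamase reporter under UAS control in GeneBLAzer FXR HEK 293T cells (5000/well) measured with LiveBLAzer FRET substrate after 2 h at room temperature. Compound exposure lasted 16 h at 37C.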

The nature of assay [13]: qHTS assay to identify small molecule antagonists of the farnesoid-X-receptor (FXR) signaling pathway - cell viability counter screen (AID 743221; active means well fitted cell-killing curve with a large enough effect in the repeat runs, not every such curve was filed as active; further: nearly all actives have a fitted effect of over 50% in size). Put shortly:
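In GeneBLAzer FXR-UAS-bla HEK 293T cells stimulated with 50 uM chenodeoxycholic acid (final), compounds acted for 16 h at 37 C. Viability was assessed afterwards by CellTiter-Glo luminescence.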

The target of assay [14] is Vitamin D3 receptor (Homo sapiens) (UniProt P11473). The assay can be described thus: qHTS assay to identify small molecule antagonists of the vitamin D receptor (VDR) signaling pathway (AID 743223; active means well fitted inhibition curve with a large enough effect in the signal ratio in the repeat runs, not every such curve was filed as active; the % refers to the signal ratio). Put shortly:
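Agonist 1alpha,25-dihydroxyvitamin D3 (3 nM in well) was added with each compound to VDR-bla cells preincubated 4 h. Cells stood 16 h at 37C, then FRET substrate 2 h at room temperature; fluorescence intensity recorded.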

A short description of assay [15]: qHTS assay to identify small molecule agonists of the vitamin D receptor (VDR) signaling pathway - cell viability counter screen (AID 743224). Further: series mostly up to about 63 µM; nearly all actives have a fitted effect of over 50% in size. Put shortly:
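VDR-bla cells were preincubated 4 h at 37C/5% CO2, then exposed to compounds for 16 h. After the 2 h room-temperature bla FRET read, CellTiter-Glo was added to the same wells and luminescence read after 30 min.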

A short description of assay [16]: qHTS assay to identify small molecule antagonists of the vitamin D receptor (VDR) signaling pathway - cell viability counter screen (AID 743225). Further: nearly all actives have a fitted effect of over 50% in size. The essentials: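 Luminescent cell viability (CellTiter-Glo) in VDR-bla HEK 293T cells after 16 h compound exposure at 37C in the presence of 3 nM final 1-alpha,25-dihydroxy vitamin D3.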
In assay [17] the target is Peroxisome proliferator-activated receptor gamma (Homo sapiens) (UniProt P37231). The assay can be described thus: qHTS assay to identify small molecule antagonists of the peroxisome proliferator-activated receptor gamma (PPARg) signaling pathway (AID 743191; calls by dose curve; further: series mostly up to about 63 µM; nearly all actives have a fitted effect of over 30% in size). Put shortly:
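Beta-lactamase reporter under UAS control in HEK293H PPARg-bla cells; compound treatment 17 h at 37C. Read-out: fluorescence intensity after 1 h room-temperature incubation with LiveBLAzer B/G FRET substrate.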

Assay [18] can be described thus: qHTS assay for small molecule agonists of the antioxidant response element (ARE) signaling pathway (AID 743202; active means well fitted activation curve with a large enough effect in the signal ratio in the repeat runs, not every such curve was filed as active; the % refers to the signal ratio). Put shortly: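 Quantitative high-throughput format in HepG2 cells bearing an integrated ARE-beta-lactamase reporter. Compound exposure lasted 16 h at 37 C, and fluorescence was read 2 h after adding LiveBLAzer B/G substrate at room temperature.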
Assay [19] is described as follows: qHTS assay for small molecule agonists of the antioxidant response element (ARE) signaling pathway - cell viability counter screen (AID 743203; calls by dose curve; further: nearly all actives have a fitted effect of over 55% in size). The essentials: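 CellSensor ARE-bla HepG2 cells, 2,000 per well, rested 5 hrs at 37C/5% CO2, then exposed to compound in DMSO for 16 hrs; viability read as CellTiter-Glo luminescence after 30 min at room temperature, in the reporter wells.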

Assay [20] addresses Vitamin D3 receptor (Homo sapiens) (UniProt P11473). The assay can be described thus: qHTS assay to identify small molecule agonists of the vitamin D receptor (VDR) signaling pathway (AID 743222; calls by dose curve; further: potency means the concentration at half of the fitted maximal effect). Put shortly:
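VDR-bla cells were plated 4 h at 37C/5% CO2, then exposed to compounds in DMSO for 16 h. After LiveBLAzer B/G FRET substrate addition and 2 h at room temperature, beta-lactamase reporter fluorescence was read.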

Each structure is given as a SMILES string. Where “and” joins values, the source holds several entries; their conditions need not be identical. Identical values can stand only once. Results filed as inconclusive are left out. Calls of active or inactive are those of the source. Unless noted, the call rests on the fitted dose curve; in most records, active means well fitted curve in the direction sought with a large enough effect in the repeat runs; inconclusive means weak or mixed curves; inactive means no such curve, though single readings can be large; an effect the other way counts as inactive or inconclusive.

The source of these data is PubChem BioAssay (Tox21).

Chain of Bile acid receptor (Homo sapiens) (Q96RI1 whole entry, looked up): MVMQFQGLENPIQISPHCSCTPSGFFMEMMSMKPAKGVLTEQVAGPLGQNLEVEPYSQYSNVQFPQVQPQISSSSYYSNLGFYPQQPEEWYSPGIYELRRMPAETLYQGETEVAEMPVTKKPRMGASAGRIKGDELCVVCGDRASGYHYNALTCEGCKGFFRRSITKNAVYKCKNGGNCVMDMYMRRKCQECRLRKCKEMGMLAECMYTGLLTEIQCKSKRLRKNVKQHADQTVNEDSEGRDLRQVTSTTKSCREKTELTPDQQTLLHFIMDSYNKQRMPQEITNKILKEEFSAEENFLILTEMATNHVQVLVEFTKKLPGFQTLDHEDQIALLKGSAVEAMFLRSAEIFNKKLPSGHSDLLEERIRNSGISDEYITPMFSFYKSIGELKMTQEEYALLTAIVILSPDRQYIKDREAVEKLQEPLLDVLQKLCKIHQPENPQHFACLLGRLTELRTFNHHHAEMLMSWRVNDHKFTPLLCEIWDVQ
Chain of Vitamin D3 receptor (Homo sapiens) (P11473 whole entry, looked up): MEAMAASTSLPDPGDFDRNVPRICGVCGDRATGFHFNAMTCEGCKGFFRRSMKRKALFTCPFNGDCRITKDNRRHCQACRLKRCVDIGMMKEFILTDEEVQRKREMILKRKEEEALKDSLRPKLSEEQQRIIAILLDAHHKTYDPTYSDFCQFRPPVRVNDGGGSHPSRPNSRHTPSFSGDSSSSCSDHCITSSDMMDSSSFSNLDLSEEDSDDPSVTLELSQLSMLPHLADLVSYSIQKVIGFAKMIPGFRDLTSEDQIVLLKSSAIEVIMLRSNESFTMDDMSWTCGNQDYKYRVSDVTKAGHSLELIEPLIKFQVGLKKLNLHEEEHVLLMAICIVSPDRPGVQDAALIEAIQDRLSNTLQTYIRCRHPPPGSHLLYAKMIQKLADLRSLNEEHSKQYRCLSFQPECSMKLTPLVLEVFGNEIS

With `Nc1c(N=Nc2ccc(-c3ccc(N=Nc4cc(S(=O)(=O)O)c5ccccc5c4N)cc3)cc2)cc(S(=O)(=O)O)c2ccccc12`, the Potency is 23.7 µM (active) and 24.3 µM (active) in assay [1]; 21.1 µM (active) and 9.68 µM (active) in assay [2]. In addition, the Potency entry in assay [3], in assay [4], in assay [5], in assay [7], in assay [8] and in assay [9] was “inactive” in each case. Also, the Potency result in assay [10], in [11], in [13], in assay [14], in [15] and in assay [16] was “inactive” each time. The result in [6] and in assay [12] was inactive.
Consider `CCOc1ccc(NC(C)=O)cc1`, for which the Potency entry in [1], in assay [2], in [3], in assay [17], in assay [4] and in [18] was “inactive” throughout. Moreover, the Potency entry in assay [19], in [5], in [7], in assay [9], in assay [10] and in [11] was “inactive” throughout. Further, the Potency result in [13], in assay [20], in assay [14], in assay [15] and in [16] was “inactive” throughout. In addition, the call in assay [6] and in [12] was inactive.
Regarding `C=CCc1ccc(O)c(OC)c1`, the Potency result in [1], in [2], in assay [3], in [4], in assay [18] and in assay [19] was “inactive” each time. Further, the Potency entry in assay [5], in assay [7], in assay [8], in assay [9], in assay [13] and in assay [15] was “inactive” each time. Further, the Potency entry in assay [16] was “inactive”. Also, the compound was called inactive in assay [6].
As to `Cc1cc(=O)oc2cc(O)ccc12`, the Potency result in assay [1], in assay [2], in assay [4], in assay [19], in assay [5] and in assay [7] was “inactive” each time. For the same compound, the Potency result in assay [9], in assay [13], in assay [15] and in [16] was “inactive” in each case. Moreover, the Potency in assay [3] was 49 µM (active); in assay [8] it was 43.6 µM (active) and 26.6 µM (active); in assay [20], 21.1 µM (active).
For `CCCCNC(=O)NS(=O)(=O)c1ccc(C)cc1`, the Potency entry in assay [1], in assay [2], in [3], in [17], in assay [4] and in [18] was “inactive” in each case. The Potency result in assay [19], in [5], in [7], in [8], in assay [9] and in assay [10] was “inactive” throughout. The Potency entry in [13], in [20], in assay [14], in [15] and in [16] was “inactive” each time. Moreover, the result in assay [6] and in [12] was inactive.
Consider `O=c1[nH]cnc2c1ncn2[C@H]1CC[C@@H](CO)O1`, for which the Potency entry in assay [1], in [2], in assay [3], in [17], in [4] and in assay [18] was “inactive” in each case. The Potency result in assay [19], in [5], in assay [7], in assay [8], in assay [9] and in assay [13] was “inactive” each time. Besides, the Potency result in assay [15] and in assay [16] was “inactive” each time.
As for `CCCCCCCC(=O)OCC(COC(=O)CCCCCCC)OC(=O)CCCCCCC`, the Potency entry in assay [1], in [2], in assay [3], in assay [17], in assay [4] and in assay [18] was “inactive” throughout. Further, the Potency result in assay [19], in assay [5], in assay [7], in assay [8], in assay [9] and in [10] was “inactive” throughout. For the same compound, the Potency result in assay [11], in assay [13], in assay [20], in [14], in assay [15] and in assay [16] was “inactive” in each case. The compound was called inactive in assay [6] and in assay [12].
